FLuc counter = inhibits or activates purified firefly luciferase, miR-21 counter-screen; hit rate 6.9% among 360,000; Potency, µM (titrated, usually from 57.5 µM), for inactives: at the highest dose activity change, negative = inhibition, actives largely listed as inhibitors; purified FLuc, Km substrates, luminescence inhibition;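 further: plate controls were vehicle for no effect and reference inhibitor for full effect; nearly all actives have a fitted effect of over 55% in size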
Target sequence (P08659 whole entry, looked up): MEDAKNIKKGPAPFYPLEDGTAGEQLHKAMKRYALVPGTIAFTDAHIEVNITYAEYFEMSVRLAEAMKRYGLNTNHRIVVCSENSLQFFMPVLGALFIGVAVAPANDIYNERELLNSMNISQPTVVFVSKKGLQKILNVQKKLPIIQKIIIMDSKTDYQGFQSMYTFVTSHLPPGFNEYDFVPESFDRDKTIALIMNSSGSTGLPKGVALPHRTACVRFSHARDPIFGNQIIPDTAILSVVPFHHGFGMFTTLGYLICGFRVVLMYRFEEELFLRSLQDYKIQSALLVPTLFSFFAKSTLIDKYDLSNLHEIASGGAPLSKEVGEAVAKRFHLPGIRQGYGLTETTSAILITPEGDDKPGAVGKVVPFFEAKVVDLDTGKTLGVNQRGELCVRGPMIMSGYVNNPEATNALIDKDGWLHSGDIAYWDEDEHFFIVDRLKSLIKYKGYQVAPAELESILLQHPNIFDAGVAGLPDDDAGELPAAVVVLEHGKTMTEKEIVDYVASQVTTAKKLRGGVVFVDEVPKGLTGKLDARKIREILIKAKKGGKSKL
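Purified P. pyralis luciferase, 10 nM final, with Km-level 10 uM D-luciferin and 10 uM ATP in 50 mM Tris acetate pH 7.5, 10 mM Mg acetate, 0.01% Tween-20, 0.05% BSA; 6-point qHTS titration about 60 µM downward; luminescence read.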
ELG1 genotox = genotoxicity induction in ELG1-luciferase HEK293T cells | HEK293T ELG1-luciferase reporter, luminescence, 16 h | Potency, µM (doses to about 46 µM), for inactives: top-dose activity change, positive = activation, most hits filed as activators | hit rate 1.3% among 330,000 | AID 504466; further: % of control where 0% means no effect; nearly all actives have a fitted effect of over 60% in size
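DMSO vehicle served as control against compound-treated ELG1-luciferase HEK293T cells; exposure lasted 16 hr at 37 °C and 5% CO2, followed by ONE-Glo luminescence detection after 30 min.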
SMN2 splice up = SMN2 splice variant enhancement. Potency, µM (top dose mostly 46.1 µM), inactives show top-dose activity change, positive = activation, actives largely listed as activators. hit rate 2.8% among 210,000. HEK293 SMN2-luciferase splicing reporter, luminescence, 30-36 h; further: % of control where 0% means no effect; nearly all actives have a fitted effect of over 55% in size
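HEK293 cells carry an SMN2 minigene-luciferase reporter in which exon 7 inclusion puts luciferase in frame. Cells were seeded at 2000 cells/well, attached for 10-12 hours, then exposed to compounds for 30-36 hours at 37C before ONE-Glo luminescence.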
Rab9 promoter act = activators of Rab9 promoter | Huh7 Rab9 promoter-luciferase reporter, luminescence, 24 h | Potency, µM (titrated, usually from 9.22 µM), inactives show at the highest dose activation, negative = inhibition, usual class: activators | hit rate 2.8% among 320,000; further: % of control where 0% means no effect; nearly all actives have a fitted effect of over 60% in size
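Luminescence read-out: Huh7 cells stably expressing Rab9-luciferase, treated 24 h with compound at 37 °C, then lysed with luciferase reagent for 10 min at ambient before reading.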
NPC1 promoter act = NPC1 promoter activation; AID 485313; Potency, µM (series often up to 9.22 µM), for inactives: at the highest dose activation, usual class: activators; Huh7 NPC1 promoter luciferase reporter, 24 h; hit rate 2.4% among 320,000; further: % of control where 0% means no effect; nearly all actives have a fitted effect of over 60% in size
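Luminescence from an NPC1 promoter-driven luciferase reporter in stably transfected Huh7 cells was measured after 24 h compound treatment at 37 °C, followed by 10 min ambient incubation with luciferase detection reagent.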
An asterisk follows results filed as active; [ ] = another dose, or the depositor's remark. The list is not random: actives were taken first. Their share in the collection is about 7.4%. The call rests on the fitted dose curve; in most records, active means well fitted curve in the direction sought with a large enough effect; inconclusive means small, poorly fitted or top-dose-only effect, or another doubt; inactive means no such curve, though single readings can be large; an effect the other way counts as inactive or inconclusive. Potency means the concentration at half of the fitted maximal effect.

Screening O=C(CN1C(=O)S/C(=C\c2cccs2)C1=O)Nc1ccc(C(=O)O)c(O)c1 returned FLuc counter 24µM*, ELG1 genotox -1%, Rab9 promoter act 8% and NPC1 promoter act 1%.
CCCCC/C=C\C/C=C\C/C=C\C/C=C\CCCCCC(=O)NC(C)C(=O)O (stereo not drawn) was read as SMN2 splice up 6%.
`Nc1[nH]c(N=NC(=O)c2ccc(Cl)cc2)c2ccccc12` gave FLuc counter inconclusive, ELG1 genotox 2%, SMN2 splice up inconclusive, Rab9 promoter act 20% and NPC1 promoter act 18%.
Screening O=C1CN(C(=O)Nc2ccccc2Cl)C(c2ccccc2)c2c(sc3c2CCCC3)N1 (stereo not drawn) returned FLuc counter -12%.
CCOc1ccc(N2CC(=O)N(c3ccc(OCC)cc3)CC2=O)cc1 was read as FLuc counter -8%, ELG1 genotox 1%, SMN2 splice up -11%, Rab9 promoter act 0% and NPC1 promoter act -3%.
O=C(CSc1ccc(Cl)cc1)Nc1ccc(NC(=O)c2ccco2)cc1 was read as FLuc counter 12%, ELG1 genotox 3%, SMN2 splice up inconclusive, Rab9 promoter act 20% and NPC1 promoter act 17%.
`CC(C)c1ccc(-c2noc(SCC(=O)N3CCCCC3C)n2)cc1` (stereo not drawn) gave FLuc counter 3µM*.
For COC(=O)Cn1c(=NC(=O)c2cc(OC)cc(OC)c2)sc2cc(OC)ccc21 the results were FLuc counter 11%, ELG1 genotox -5%, SMN2 splice up 2%, Rab9 promoter act 2% and NPC1 promoter act -3%.
Screening COc1ccc(Nc2cc(C(=O)NCc3ccccc3)c3ccccc3n2)cc1 returned FLuc counter -14% and SMN2 splice up 1%.
`CN(C)/C=N/c1ncc(C(=O)c2ccccc2)s1` gave FLuc counter 15µM*, ELG1 genotox 9.2µM*, SMN2 splice up 14µM*, Rab9 promoter act 3.2µM* and NPC1 promoter act 2.8µM*.
`Cc1sc(NC(=S)NC(=O)c2ccco2)c(C#N)c1C` gave FLuc counter 2.7µM*, ELG1 genotox inconclusive, Rab9 promoter act inconclusive and NPC1 promoter act 0%.
`CC(=O)c1cccc(NC(=O)NCc2cccs2)c1` gave FLuc counter inconclusive, ELG1 genotox -3%, SMN2 splice up 7%, Rab9 promoter act -6% and NPC1 promoter act 0%.
Cc1ccc(C(=O)Cn2nnc(-c3ccccc3)n2)cc1 was read as FLuc counter 19µM*, ELG1 genotox -1%, Rab9 promoter act 20% and NPC1 promoter act 2%.
CC1CCCCN1c1nc(-c2ccc(C(C)(C)C)cc2)nc2ccccc12 (stereo not drawn) was read as FLuc counter 3.4µM* and SMN2 splice up 383%.
`Oc1[nH]c2ccccc2c1N=Nc1nncc2ccccc12` gave FLuc counter 7.6µM*, ELG1 genotox 7%, Rab9 promoter act 3.5µM* and NPC1 promoter act inconclusive.
`CCOc1cc2c(C#N)c(N3CCNCC3)nc(N)c2c(N)n1` gave FLuc counter -2%, ELG1 genotox 19%, SMN2 splice up inconclusive, Rab9 promoter act -2% and NPC1 promoter act -3%.
For CS(=O)(=O)N1CCN(c2ccc(NC(=O)c3ccccc3)cc2)CC1 the results were FLuc counter inconclusive, ELG1 genotox inconclusive, SMN2 splice up 10µM*, Rab9 promoter act 1.8µM* and NPC1 promoter act 3.5µM*.
For CC(=O)Nc1ccc2nc(SCC(=O)Nc3ccc(N4CCOCC4)c(Cl)c3)sc2c1 the results were FLuc counter 8.5µM*, ELG1 genotox 0%, SMN2 splice up inconclusive, Rab9 promoter act inconclusive and NPC1 promoter act inconclusive.
`COC(=O)c1cnn(-c2ccccc2)c1N` gave FLuc counter -3%, ELG1 genotox 2%, Rab9 promoter act 11% and NPC1 promoter act 18%.
